From PubChem BioAssay (NCI)
Values joined by “and” are separate entries in the source; they are usually repeats but may differ in a detail not shown here. Equal values may be shown once. Compounds without any hit were thinned out: in the full panel of roughly 83,000, 20% have a hit.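 Testing used 96-well plates and a 48-hour single-concentration exposure. Example: -40 means 40% of the starting cells died.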 Active and inactive are the calls of the source. Rule for the calls: active = growth percent below 10; inactive = the rest.

These compounds were tested on MDA-MB-468 breast (assay: NCI-60 one-dose screen, 48 h (100 = growth as untreated, 0 = no growth, -100 = all killed)). Settings: 10 µM unless noted.

SMILES | growth
CCOc1ccc(/C=C/[N+](=O)[O-])cc1 | 35.4% (inactive)
COc1ccc(/C=C(/C(=O)N2CCCC2)c2cc(OC)c(OC)c(OC)c2)cc1N | -4.72% (active)
O=[N+]([O-])c1ccc(F)c([N+](=O)[O-])c1F | 98.6% (inactive)
OCCCCCNC1CCCCC1 | 97.6% (inactive)
CCOc1ccccc1C(=O)OCC(Cl)(Cl)Cl | 110% (inactive)
COc1cc2c(c(OC)c1OC)-c1ccc(O)cc1[C@@H](NC(C)=O)CC2 | -20.9% (active) and -7.5% (active)
NC(Cc1ccccc1)c1ccccc1 (stereo not given) | 107% (inactive) and 105% (inactive)
N#CC1(C#N)C(c2ccc(N(CCCl)CCCl)cc2)OC23CCCCC2C1(C#N)C(=N)O3 (stereo not given) | 56.5% (inactive)
C/C(=C\c1ccc(Cl)c(Cl)c1)[N+](=O)[O-] | -77.9% (active) and 93.8% (inactive)
C=CCc1cc2c(cc1OCC)OCO2 | 101% (inactive)
CC1(C)C(C(=O)c2cn(CCCCF)c3ccccc23)C1(C)C | 103% (inactive)
CC(=O)N(C)C1=Nc2ccc(Cl)cc2C(c2ccccc2)=[N+]([O-])C1 | 111% (inactive)
O=C([O][Hg][CH2]C1OCCOC1[CH2][Hg][O]C(=O)c1ccccc1)c1ccccc1 (stereo not given) | -81.5% (active)
S=P(Nc1ccccc1)(Nc1ccccc1)c1ccccc1 | 127% (inactive)
COc1ccc(Nc2ccnc3cc(Cl)ccc23)cc1CN(CCCl)CCCl | -58.6% (active)
CNC12C3C4C1C1C2C3C41C(=O)N[C@H](C(=O)N(C)[C@H](C[C@@H](OC(C)=O)c1nc(C(=O)N[C@@H](Cc2ccccc2)C[C@H](C)C(=O)OC)cs1)C(C)C)C1CC1 (stereo not given in full) | -46.5% (active)
COC(=O)[C@@]1(C)CC[C@]2(C)CC[C@]3(C)C4=CC=C5C(=CC(=O)C(O)=C5C)[C@]4(C)CC[C@@]3(C)[C@@H]2C1 | -66.9% (active)
CCCCS(=O)(=O)Cl | 104% (inactive)
O=C1C=C2C(=CCOC2O)O1 (stereo not given) | -55.5% (active)
CC(C)COC(C[N+](=O)[O-])C(Cl)(Cl)Cl (stereo not given) | 112% (inactive)

SMILES | growth
CO[C@@H](c1ccccc1Cl)[C@H](C)OC(N)=O | 91.6% (inactive)
CC(C)(C)C(=O)OCOP(=O)(NCc1ccccc1)C1CCCN(O)C1=O (stereo not given) | -0.478% (active)
O=C1NC(=O)C(=Cc2cn(CCCCCCn3c4ccccc4c(=O)c4ccccc43)c3ccccc23)C(=O)N1 | -26% (active)
CNC(C)Cc1ccccc1 (stereo not given) (tested in a mixture with another compound) | 91.3% (inactive)
CC(=O)O[C@@H]1C2=C(C)C3(CC3)[C@@](C)(O)C(=O)C2=C[C@@]1(C)CO | -54% (active)
O=C(Nc1ccc(Br)cc1)c1cc(Br)cc(Br)c1O | -23.3% (active)
COC(=O)CCP(CCC(=O)OC)c1ccccc1 | 105% (inactive)
NC(Cc1ccc2c(c1)OCO2)c1ccc2c(c1)OCO2 (stereo not given) | 96% (inactive)
CCOC(=O)P(=O)(OCC)OCC | 110% (inactive)
CN(C)CC(C(=O)Cc1ccccc1)c1ccccc1 (stereo not given) | -29.8% (active)
COc1ccc(/C=C\c2cc(OC)c(OC)c(OC)c2)cc1N/C=C\C(=O)c1c[nH]c2ccccc12 | 11.3% (inactive)
CCCCCCCCCCCCCCCC[N+](C)(C)C | -77.9% (active) and -17% (active)
CCc1ccccc1[C@@H]1C[C@]2(C)CCO[C@@H]2OO1 | 102% (inactive)
CC1=C(O)[C@@](C)(CCCCC[C@H](C)CCCCc2ccc(O)cc2)OOC1=O | 113% (inactive)
CC(=O)C(N)Cc1ccccc1 (stereo not given) | 97% (inactive)
Cc1cc(C)cc(Nc2nc3c(s2)CC[C@@]2(C)C3=CC[C@@H]3[C@@H]2CC[C@]2(C)C(=O)CC[C@@H]32)c1 | 57.9% (inactive)
O=C1CN=C(c2ccc(Cl)cc2)c2sccc2N1 | 104% (inactive)
CCCC(=O)O[C@@H]1C[C@H]2C[C@@H](O[C@@H]3O[C@@H](C)[C@@H](O)[C@@H](O)[C@H]3OC)C[C@@H](C[C@@H](C)/C=C/C=C\C[C@@H]3O[C@@H](C[C@@H]3C)[C@@H](O)C[C@H]3C[C@@]1(O)C(=O)O3)O2 | -6.3% (active)
Nc1c(F)cc(-c2nc3cc(F)ccc3[se]2)cc1F | -39.8% (active)
CC(C)=CCC[C@H](C(=O)O)[C@@H]1CC[C@]2(C)C3=C(CC[C@@]12C)[C@@]1(C)CC[C@H](O)C(C)(C)[C@@H]1CC3 | 107% (inactive)
